Test [1] addresses EPS15 121-215, P42566.
Test [2] deals with CRK 124-198, P46108.

Here are results for 62 molecules from PMC8769072, “Proteome‐scale mapping of binding sites in the unstructured regions of the human proteome” (Molecular Systems Biology, 2022).

Chain of CRK 124-198, P46108 (P46108 124-198): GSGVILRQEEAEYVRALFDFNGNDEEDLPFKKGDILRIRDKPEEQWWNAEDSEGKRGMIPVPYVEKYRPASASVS
Chain of EPS15 121-215, P42566 (P42566 121-215): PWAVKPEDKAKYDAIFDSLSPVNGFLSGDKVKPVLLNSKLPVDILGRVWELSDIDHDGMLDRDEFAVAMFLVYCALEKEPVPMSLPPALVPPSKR

B1: WNK4, Q96J92 (peptide)
chain: PLSPGNPFSPGTPISP
As for B1, in test [1], the “selected by phage display” value is “confidence 3 (active)”.

B2: NPM3, O75607 (peptide)
chain: VELAPILPAKKQGGRP
As for B2, in test [2], the “selected by phage display” value is “confidence 4 (active)”.

B3: FAM205A, Q6ZU69 (peptide)
chain: PQLLPKTSPQSAPPSS
As to B3, the “selected by phage display” value in test [2] was “confidence 4 (active)”.

B4: KCNJ3, P48549 (peptide)
chain: ADLPPKLQKMAGGAAR
Regarding B4, in test [2], the “selected by phage display” value is “confidence 4 (active)”.

B5: PCLO, Q9Y6V0 (peptide)
chain: SAVSSVVNKFNPFDLI
With B5, in test [1], the “selected by phage display” value is “confidence 3 (active)”.

B6: TNRC6A, Q8NDV7 (peptide)
chain: ELWKVPLPPKNITAPS
B6: the “selected by phage display” value in test [2] was “confidence 3 (active)”.

B7: ZNF516, Q92618 (peptide)
chain: APPLPPREPPSKAAQE
On to B7, for which the “selected by phage display” value in test [2] is “confidence 2 (active)”.

B8: PHLDB1, Q86UU1 (peptide)
chain: PHSSPPPLPAKASRQL
For B8, the “selected by phage display” value in test [2] is “confidence 3 (active)”.

B9: KIAA1522, Q9P206 (peptide)
chain: PTLPPKGLAGPPASPG
Take B9: the “selected by phage display” value in test [2] is “confidence 3 (active)”.

B10: WDR83, Q9BRX9 (peptide)
chain: PRPPELPQKRLKTLDA
With B10, the “selected by phage display” value in test [2] is “confidence 4 (active)”.

B11: SCIMP, Q6UWF3 (peptide)
chain: NVLNESPVQLPPLPPR
Take B11: the “selected by phage display” value in test [2] is “confidence 3 (active)”.

B12: AGFG1, P52594 (peptide)
chain: AAGPSVASSTNPFQTN
Turning to B12, in test [1], the “selected by phage display” value was “confidence 3 (active)”.

B13: PLEKHM2, Q8IWE5 (peptide)
chain: NPFNEEPAETVSSSDT
Regarding B13, in test [1], the “selected by phage display” value is “confidence 2 (active)”.

B14: ADNP, Q9H2P0 (peptide)
chain: ESVAYHAQNNPPVPPK
For the molecule B14, in test [2], the “selected by phage display” value was “confidence 2 (active)”.

B15: IRS4, O14654 (peptide)
chain: NDNSEYVPMLPGKFLG
Take B15: in test [2], the “selected by phage display” value is “confidence 3 (active)”.

B16: PRUNE2, Q8WUY3 (peptide)
chain: YTNPFSDNHQSPFLEG
Take B16: the “selected by phage display” value in test [1] is “confidence 2 (active)”.

B17: MLLT10, P55197 (peptide)
chain: TQAPPLHTATTNPFLT
B17: the “selected by phage display” value in test [1] is “confidence 4 (active)”.

B18: DAB2IP, Q5VWQ8 (peptide)
chain: IEAKDLPAKKKYLAEL
Consider B18, for which the “selected by phage display” value in test [2] was “confidence 2 (active)”.

B19: VPS37B, Q9H9H4 (peptide)
chain: PGLQAPPLPPRVGLPT
B19: the “selected by phage display” value in test [2] was “confidence 4 (active)”.

B20: IVL, P07476 (peptide)
chain: VQDIQPALPTKGEVLL
As to B20, in test [2], the “selected by phage display” value was “confidence 4 (active)”.

B21: EIF3G, O75821 (peptide)
chain: PLPPPKEVINGNIKTV
Consider B21, for which, in test [2], the “selected by phage display” value is “confidence 3 (active)”.

B22: ADD3, Q9UEY8 (peptide)
chain: TPPPPSMPHKERYFDR
As to B22, the “selected by phage display” value in test [2] is “confidence 2 (active)”.

B23: WDR59, Q6PJI9 (peptide)
chain: DSASSNPFALPNSVTP
As for B23, the “selected by phage display” value in test [1] was “confidence 3 (active)”.

B24: SH2B1, Q9NRF2 (peptide)
chain: SMELLPPELPPRIPIE
As for B24, the “selected by phage display” value in test [2] is “confidence 4 (active)”.

B25: EP400, Q96L91 (peptide)
chain: TPVAIATQLPPKVSAA
Take B25: the “selected by phage display” value in test [2] was “confidence 2 (active)”.

B26: TPR, P12270 (peptide)
chain: DDTVEMPLPKKLKSVT
For B26, in test [2], the “selected by phage display” value was “confidence 2 (active)”.

B27: SNX30, Q5VWJ9 (peptide)
chain: PPLPEKFVVKGVVDRF
B27: in test [2], the “selected by phage display” value is “confidence 3 (active)”.

B28: SPATA31E1, Q6ZUB1 (peptide)
chain: PPEPLLPLKAPATQPH
Regarding B28, the “selected by phage display” value in test [2] was “confidence 2 (active)”.

B29: BCL11B, Q9C0K0 (peptide)
chain: LMNFLGDSNPFNLLRM
Turning to B29, the “selected by phage display” value in test [1] is “confidence 2 (active)”.

B30: FAM110B, Q8TC76 (peptide)
chain: LKAIPASSSAPPLPPK
With B30, in test [2], the “selected by phage display” value was “confidence 4 (active)”.

B31: EPN3, Q9H201 (peptide)
chain: NPFLTGLSAPSPTNPF
For the molecule B31, the “selected by phage display” value in test [1] was “confidence 3 (active)”.

B32: GNG5, P63218 (peptide)
chain: PLLTGVSSSTNPFRPQ
As to B32, the “selected by phage display” value in test [1] was “confidence 3 (active)”.

B33: UBQLN3, Q9H347 (peptide)
chain: VQEQFGGNPFATATTD
B33: the “selected by phage display” value in test [1] was “confidence 4 (active)”.

B34: UBQLN1, Q9UMX0 (peptide)
chain: QIMENPFVQSMLSNPD
Regarding B34, the “selected by phage display” value in test [1] is “confidence 3 (active)”.

B35: SLC1A1, P43005 (peptide)
chain: SSEVNIVNPFALESTI
With B35, the “selected by phage display” value in test [1] was “confidence 2 (active)”.

B36: KIAA1549, Q9HCM3 (peptide)
chain: NPFLPSDSSKTSELHS
For the molecule B36, the “selected by phage display” value in test [1] was “confidence 2 (active)”.

B37: MTCL1, Q9Y4B5 (peptide)
chain: LMDISPFLPEKGLPST
Turning to B37, the “selected by phage display” value in test [2] was “confidence 3 (active)”.

B38: NUAK2, Q9H093 (peptide)
chain: IPASPGQAAPLLPKKG
Regarding B38, the “selected by phage display” value in test [2] was “confidence 2 (active)”.

B39: MYO9A, B2RTY4 (peptide)
chain: SSSAHLPPKDRPVTVF
Regarding B39, the “selected by phage display” value in test [2] was “confidence 2 (active)”.

B40: CTTNBP2, Q8WZ74 (peptide)
chain: SSSPQLPPKPSIDLTV
Turning to B40, the “selected by phage display” value in test [2] was “confidence 2 (active)”.

B41: NCF4, Q15080 (peptide)
chain: SSALAATLPTLPAKVY
Take B41: in test [2], the “selected by phage display” value is “confidence 2 (active)”.

B42: BICRA, Q9NZM4 (peptide)
chain: TQPPPHLPTKLVIRHG
B42: the “selected by phage display” value in test [2] is “confidence 3 (active)”.

B43: GRIN2B, Q13224 (peptide)
chain: YPDRVTQNPFIPTFGD
For the molecule B43, in test [1], the “selected by phage display” value is “confidence 3 (active)”.

B44: NUMB, P49757 (peptide)
chain: TPSEADRWLEEVSKSV
For B44, the “selected by phage display” value in test [1] is “confidence 3 (active)”.

B45: SPATA31E1, Q6ZUB1 (peptide)
chain: NPFWNVSTQPQQLPRP
For the molecule B45, in test [1], the “selected by phage display” value was “confidence 4 (active)”.

B46: SATB1, Q01826 (peptide)
chain: GPRLPPRQPTVASPAE
Regarding B46, in test [2], the “selected by phage display” value was “confidence 2 (active)”.

B47: LMTK3, Q96Q04 (peptide)
chain: HANPSNPFYEALSTPS
For B47, the “selected by phage display” value in test [1] was “confidence 4 (active)”.

B48: C6orf132, Q5T0Z8 (peptide)
chain: MLGPAIPPKATPEPAI
B48: the “selected by phage display” value in test [2] is “confidence 3 (active)”.

B49: WEE1, P30291 (peptide)
chain: NPFTPDSLLLHSSGQA
B49: the “selected by phage display” value in test [1] was “confidence 4 (active)”.

B50: SIM2, Q14190 (peptide)
chain: KPMLPAKFGQPQGSPA
On to B50, for which the “selected by phage display” value in test [2] was “confidence 2 (active)”.

B51: PYGO2, Q9BRQ0 (peptide)
chain: NPFEDDFGAPKVGVAA
Regarding B51, the “selected by phage display” value in test [1] is “confidence 2 (active)”.

B52: ATXN1L, P0C7T5 (peptide)
chain: SQEALPPKKRDLPVTS
Regarding B52, the “selected by phage display” value in test [2] was “confidence 3 (active)”.

B53: IL31RA, Q8NI17 (peptide)
chain: ELPVSPEIPPRKSQYL
As for B53, the “selected by phage display” value in test [2] was “confidence 2 (active)”.

B54: HDLBP, Q00341 (peptide)
chain: FPPLPEKAAALESAQE
For the molecule B54, in test [2], the “selected by phage display” value was “confidence 3 (active)”.

B55: UBQLNL, Q8IYU4 (peptide)
chain: MQDPFGGNPFTALLAG
As for B55, the “selected by phage display” value in test [1] was “confidence 3 (active)”.

B56: SLC25A3, Q00325 (peptide)
chain: NPFNTPHLQLVHDGLG
On to B56, for which the “selected by phage display” value in test [1] was “confidence 2 (active)”.

B57: DTX1, Q86Y01 (peptide)
chain: GVPALPVKNLNGTGPV
On to B57, for which the “selected by phage display” value in test [2] is “confidence 3 (active)”.

B58: PPARGC1B, Q86YN6 (peptide)
chain: PSAPQLPPRDSPRALM
Take B58: the “selected by phage display” value in test [2] is “confidence 2 (active)”.

B59: PPFIA4, O75335 (peptide)
chain: FSMQEPMVPAKLGTQA
In the case of B59, the “selected by phage display” value in test [2] was “confidence 3 (active)”.

B60: SH3BP4, Q9P0V3 (peptide)
chain: YSNNPFWNGVQTNPFL
In the case of B60, in test [1], the “selected by phage display” value was “confidence 2 (active)”.

B61: ZNF804A, Q7Z570 (peptide)
chain: NTQPPLPFKEAHVSGH
With B61, the “selected by phage display” value in test [2] is “confidence 4 (active)”.

B62: AGFG1, P52594 (peptide)
chain: TPFGQVAAAGVSSNPF
Regarding B62, the “selected by phage display” value in test [1] is “confidence 3 (active)”.
